PrPC surface inh: cell surface PrPC inhibition, primary TR-FRET screen | P04156 | inhibition, % at 13.8 µM | 370,000 tested, 0.43% active | AID 720596 | TR-FRET read-out; in the data active = inhibition above about 24%; also: 0% = median of the test wells and 100% = reference compound wells
TcdB GH inh: blocks C. difficile toxin B glycohydrolase activity; P18177; TcdB glycohydrolase enzymatic assay, plate reader; inhibition, % at 9.99 µM; 350,000 tested, 0.24% active
FBA Mtb inh: Mtb fructose-bisphosphate aldolase inhibition | 360,000 tested, 2.3% active | AID 588726 | P9WQA3 | inhibition, % at 1 µM | purified M. tuberculosis FBA, fluorescence read-out; in the data active = inhibition above about 27%;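 also: 0% = vehicle and 100% = reference inhibitor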
Y pestis TopoI: Y. pestis Topo-I inhibition via cleavage products. activity, % at 10 µM. 360,000 tested, 0.064% active. Y. pestis Topo-I cleavage product accumulation, plate reader; in the data active = activity above about 50%, passing the limit was not always enough
GDH-TPI counter-1: inhibits GDH-TPI coupling enzymes, artifact for Mtb FBA screen; GDH-TPI coupled enzyme counterscreen, NADH absorbance; inhibition, % at 4.8 µM; 360,000 tested, 1.2% active; AID 588335; in the data active = inhibition above about 30%;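 also: 0% = DMSO wells and 100% = wells lacking the enzyme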
Mtb FBA inh conf: Mtb FBA inhibition, confirmed; AID 651616; purified M. tuberculosis FBA, fluorescence read-out; shares compounds with FBA Mtb inh; 5,600 tested, 78% active; inhibition, % at 1 µM; in the data active = inhibition above about 27%;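 also: 0% = vehicle wells and 100% = reference inhibitor wells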
GDH-TPI counter-2: GDH-TPI inhibition counter-screen for FBA inhibitors. shares compounds with FBA Mtb inh. GDH-TPI coupled enzyme counterscreen, fluorescence. inhibition, % at 1 µM. 5,600 tested, 81% active. AID 652141
The depositor's hits bear a star; · = no result shown; + = active, no number. This is a sample that favours compounds with a hit; in the whole collection about 3.2% have one here. Rule as the data show it, unless noted: active = inhibition above about 10%; inactive = the rest.

SMILES	PrPC surface inh	TcdB GH inh	FBA Mtb inh	Y pestis TopoI	GDH-TPI counter-1	Mtb FBA inh conf	GDH-TPI counter-2
Cn1c(N)c(S(=O)(=O)c2ccc(Br)cc2)c2nc3ccccc3nc21	-3	·	107*	5	29	19	18*
CCOC(=O)CCc1c(C)nc2cc(-c3ccccc3OC)[nH]n2c1=O	3	-4	28*	4	-6	138*	124*
O=C(N/N=C1/C(=O)c2cccc3cccc1c23)c1ccc(Cl)cc1	2	·	80*	2	8	79*	62*
C[C@@H]1CN([C@@H](C)CO)C(=O)c2cccc(NS(=O)(=O)c3cccs3)c2O[C@@H]1CN(C)Cc1ccc2c(c1)OCO2	·	2	·	·	·	·	·
CCCNC(=O)c1oc2ccc3c(c2c1C)C(=O)CC(C)(C)O3	-7	·	36*	2	12	55*	51*
CCOC(=O)C1CCCN(C(=O)c2ccc(C(=O)c3ccccc3)cc2)C1 (stereo unspecified)	4	-1	1	14	2	·	·
CN1OC[C@@H]2C(=O)N3CCc4c([nH]c5ccccc45)[C@@H]3C[C@@H]21	-12	0	38*	4	-8	+	192*
Cc1ccc(-n2c(C)nc3ccccc3c2=O)c(C)c1	-10	1	0	3	-7	·	·
CNc1ccccc1C(=O)OCC(=O)N1CCN(c2ccc(OC)cc2)CC1	-7	1	73*	20	5	0	-5
OC1c2c(F)cccc2N=C2CCCCN21 (stereo unspecified)	3	-1	38*	-11	-1	176*	162*
Cc1ccc2cc3c(nc2c1)N(c1ccccc1)CC3	1	1	47*	3	6	5	-5
C[C@@H]1CN([C@@H](C)CO)C(=O)c2cccc(NC(=O)c3ccncc3)c2O[C@H]1CN(C)S(=O)(=O)c1ccc(Cl)cc1	·	1	·	·	·	·	·
COc1cc2c(cc1OC)CN(Cc1ccc(F)cc1)CC2	-7	-4	43*	-5	1	64*	45*
Cc1cc(=O)oc2cc(NC(=O)c3ccccc3OC(F)F)ccc12	7	1	53*	-2	17	70*	49*
CCOc1ccc(C2C=C(c3ccc(F)cc3)Nc3ncnn32)cc1 (stereo unspecified)	1	·	31*	-3	14	146*	100*
CCc1nnc(SCc2cn3c(C)cc(C)nc3n2)n1N	-7	·	39*	-3	-5	45*	53*
Cc1noc(C)c1S(=O)(=O)N1CCCC(C(=O)NCCC2=CCCCC2)C1 (stereo unspecified)	-5	·	6	1	3	·	·
O=C(c1cccc(F)c1)N1C[C@H]2[C@@H](c3ccccc31)[C@H](CO)N2C(=O)Cc1ccccc1	·	-1	·	·	·	·	·
COc1ccc(C(=O)Nc2ccc3c(c2)C(=O)N(C)C[C@H](OC)[C@H](C)CN(C(C)=O)[C@H](C)CO3)cc1	·	-1	·	·	·	·	·
CC(=O)N(C)C[C@@H]1Oc2ncc(C#CC3(O)CCCC3)cc2C(=O)N([C@@H](C)CO)C[C@H]1C	·	-1	·	·	·	·	·
c1ccc(-c2nn(Cc3ncco3)c3ccccc23)cc1	9	·	·	·	·	·	·
C[C@H](CO)N1C[C@H](C)[C@@H](CN(C)C(=O)CCCN(C)C)OCCCC[C@H](C)Oc2ccc(NC(=O)c3ccccc3)cc2C1=O	·	-1	·	·	·	·	·
Cc1cccc(Cn2c(-c3ccc[nH]c3=O)nc3ccccc32)c1	-2	1	101*	11	12	+	+
Cc1noc(C)c1NC(=O)N(C)C[C@H]1Oc2c(NS(C)(=O)=O)cccc2C(=O)N([C@@H](C)CO)C[C@H]1C	·	-7	·	·	·	·	·
COC(CNC(=O)c1ccc2nc3ccccc3c(=O)n2c1)OC	-11	0	61*	-2	18	+	+
SMILES	PrPC surface inh	TcdB GH inh	FBA Mtb inh	Y pestis TopoI	GDH-TPI counter-1	Mtb FBA inh conf	GDH-TPI counter-2
COC(=O)c1ccc(C(=O)OC)c(NC(=S)N2CCCCC2C)c1 (stereo unspecified)	-4	·	100*	-5	2	60*	59*
CCC(C)NC(=O)Cc1cn(C)c2ccccc12 (stereo unspecified)	5	·	102*	2	-7	9	-3
CO[C@@H]1CN(C)C(=O)c2ccc(NC(=O)C3CC3)cc2OC[C@@H](C)N(Cc2cccnc2)C[C@@H]1C	·	0	·	·	·	·	·
Cn1c(=O)c2c(nc(CN3CCc4ccccc4C3)n2CCCO)n(C)c1=O	3	1	2	-3	-5	·	·
Cc1noc(C)c1NC(=O)Nc1cccc2c1O[C@H](CN(C)C(=O)NC1CCCCC1)[C@@H](C)CN([C@@H](C)CO)C2=O	·	0	·	·	·	·	·
Cn1c(=O)nc2n(Cc3ccccc3)c3ccccc3cc-2c1=O	-23	-1	85*	-1	7	72*	52*
CO[C@@H]1CN(C)C(=O)c2cc(NC(=O)c3cnccn3)ccc2OC[C@@H](C)N(CC2CC2)C[C@@H]1C	·	-2	·	·	·	·	·
COc1cc(C)ccc1OCC(=O)OCC(=O)c1[nH]c(C)c(C(C)=O)c1C	8	1	-1	13	9	·	·
CCN(CC)C(=O)CSC1=Nc2ccccc2C2=NC(c3ccccc3)C(=O)N12 (stereo unspecified)	4	·	18	-3	9	·	·
Nc1nc(N)c2cc(Sc3ccc(Cl)cc3)ccc2n1	1	1	68*	-1	9	64*	59*
N#Cc1ccccc1OCC(=O)OCC(=O)N1CCN(C(=O)c2ccco2)CC1	-2	0	74*	-1	14	170*	147*
OC[C@@H]1[C@@H](c2ccccc2)C2(CN(CCC(F)(F)F)C2)N1Cc1cccnc1	·	0	·	·	·	·	·
CO[C@H]1CN(C)C(=O)c2cc(NC(=O)C3CC3)ccc2OC[C@H](C)N(CCC(F)(F)F)C[C@H]1C	·	1	·	·	·	·	·
Nc1nccnc1C(=O)OCC(=O)NCCc1ccc(Cl)cc1	2	1	102*	1	2	-5	-5
O=C(Nc1cccc(-c2cnc3ccccc3n2)c1)c1ccco1	-25	·	0	-3	20	·	·
CCOc1ccc(NS(=O)(=O)c2ccc3[nH]c(=O)c(=O)[nH]c3c2)cc1	-5	1	-3	2	4	·	·
COc1ccc(Br)c(C(=O)OCc2cc(=O)oc3cc(C)ccc23)c1	-4	0	-2	16	2	·	·
CCCC#Cc1cnc2c(c1)C(=O)N([C@@H](C)CO)C[C@@H](C)[C@@H](CN(C)C(=O)c1ccc3c(c1)OCO3)O2	·	-1	·	·	·	·	·
C[C@@H]1CN([C@H](C)CO)C(=O)c2cccc(NC(=O)C3CCCCC3)c2O[C@@H]1CN(C)S(=O)(=O)c1ccc(Cl)cc1	·	0	·	·	·	·	·
Cc1coc2c1c(C)cc1oc(=O)c(CC(=O)NCC(=O)NCC(=O)O)c(C)c12	5	1	93*	6	20	+	+
Cc1cc(C)cc(N2CC(O)=C(c3nc4ccccc4c(=O)[nH]3)C2=N)c1	-2	-1	34*	8	6	3	0

Assay outcomes as filed in PubChem.
